According to PubChem BioAssay (Tox21):
Calls of active or inactive are those of the source. Unless noted, calls follow the shape of the dose curve; as a rule, active = well fitted curve in the direction sought with a large enough effect in the repeat runs; inconclusive = weak or mixed curves; inactive = no such curve, though single readings can be large; an effect the other way counts as inactive or inconclusive.

Legend:
[1] = qHTS assay for small molecules that induce genotoxicity in human embryonic kidney cells expressing luciferase-tagged ATAD5 - cell viability (AID 651634; calls by dose curve; also: nearly all actives have a fitted effect of over 25% in size)
Method in brief: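 Quantitative high-throughput format. HEK293T cells expressing ATAD5 fused to luciferase were plated at 2,000 cells/well and treated 15.5 hr with compound versus DMSO. Viability was determined by fluorescent live-cell protease substrate, 30 min at 37C.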

[2] = qHTS assay to test for compound auto fluorescence at 535 nm (green) in HEK293 cells (AID 720680)
[3] = qHTS assay for identifying genotoxic compounds that show differential cytotoxicity against isogenic chicken DT40 cell lines with known DNA damage response pathways - wild type cell line (AID 743012); also: nearly all actives have a fitted effect of over 60% in size; also: potency is read from the fitted curve at half-maximal effect
Method in brief: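 300 wt DT40 cells/well; cpd (DMSO) pintool-transferred after ~0.5 h at 37 C/5% CO2; 40 h incubation; CellTiter-Glo added, 30 min RT; luminescence read.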

[4] = qHTS assay for identifying genotoxic compounds that show differential cytotoxicity against isogenic chicken DT40 cell lines with known DNA damage response pathways - Rad54/Ku70 mutant cell line (AID 743015); also: nearly all actives have a fitted effect of over 60% in size; also: potency is read from the fitted curve at half-maximal effect
[5] = qHTS assay to identify small molecule antagonists of the androgen receptor (AR) signaling pathway - cell viability counter screen (AID 743033; also: nearly all actives have a fitted effect of over 45% in size)
[6] = qHTS assay to identify small molecule antagonists of the estrogen receptor alpha (ER-alpha) signaling pathway - cell viability counter screen (AID 743074; calls by dose curve;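 also: HEK293 cells carrying ER-alpha-UAS-bla reporter stimulated with 17beta-estradiol; nearly all actives have a fitted effect of over 45% in size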)
[7] = target: Nuclear receptor subfamily 1 group I member 2 (Rattus norvegicus) (UniProt Q9R1A7); test: Rat pregnane X receptor (rPXR) activation by small molecules, qHTS assay (AID 1346983); settings: rPXR luciferase reporter cells, One-Glo luminescence, 24 h; max activation: active compounds read high; also: nearly all actives have a fitted effect of over 20% in size
Method in brief: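 Luminescent readout (One-Glo luciferase, 30 min room temperature) followed 24 hr compound treatment at 37 C of rPXR cells plated 2,000 per well and preincubated 5hr; qHTS format with compounds delivered in DMSO.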

[8] = target: Nuclear receptor subfamily 1 group I member 2 (Homo sapiens) (UniProt O75469); test: CYP3A4 induction through human pregnane X receptor (PXR) by small molecules, qHTS assay (AID 1346984); also: nearly all actives have a fitted effect of over 40% in size
Method in brief: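 Human PXR activation is tracked via CYP3A4 promoter-luciferase in DPX-2 (HepG2) cells. Compounds treat cells for 24hr at 37C, and luminescence is read after One-Glo.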

[9] = target: Nuclear receptor subfamily 1 group I member 2 (Homo sapiens) (UniProt O75469); test: Human pregnane X receptor (PXR) activation by small molecules, qHTS assay (AID 1346985); also: nearly all actives have a fitted effect of over 40% in size; also: potency is read from the fitted curve at half-maximal effect
Method in brief: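 DPX-2 cells (HepG2 co-transfected with a PXR response element and a CYP3A4-promoter luciferase construct) were seeded at 2,000 per well, rested 5 hr at 37C, then exposed to DMSO-dissolved compounds for 24 hr. Activation was read as luciferase luminescence.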

[10] = qHTS assay to test for compound auto fluorescence at 460 nm (blue) in HepG2 cell free culture (AID 720685)
Method in brief: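 Cell-free plates of MEM plus 10% FBS received 23 nL compound or DMSO vehicle; blue-channel (405/460 nm) intensity scored against triamterene as reference fluorophore.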

[11] = qHTS assay to identify small molecule antagonists of the thyroid receptor (TR) signaling pathway - cell viability counter screen (AID 743064); also: nearly all actives have a fitted effect of over 50% in size; also: potency is read from the fitted curve at half-maximal effect
Method in brief: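 GH3.TRE-Luc rat pituitary cells dosed after 4 hr plating, co-stimulated with T3 at 1 nM final, incubated 23.5 h at 37 C. Viability measured in the same wells by CellTiter-Fluor fluorescence after 30 min further at 37 C.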

[12] = test system: thyroid hormone receptor (rat, GH3 cells); test: qHTS assay to identify small molecule agonists of the thyroid receptor (TR) signaling pathway (AID 743066; calls by dose curve)
[13] = target: Peroxisome proliferator-activated receptor gamma (Homo sapiens) (UniProt P37231); test: qHTS assay to identify small molecule agonists of the peroxisome proliferator-activated receptor gamma (PPARg) signaling pathway (AID 743094; active = well fitted activation curve with a large enough effect in the signal ratio in the repeat runs, not every such curve was filed as active; inconclusive = weak or mixed curves, or effect the other way; inactive = no such curve, though single readings can be large or run the other way; the % refers to the signal ratio)
Method in brief: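 Cell-based bla reporter, HEK293H background, PPARg-driven UAS. Pre-incubation 5 h, 37C, 5% CO2. Compound 17 h, 37C. Substrate 1 h RT; fluorescence.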

[14] = qHTS assay for identifying genotoxic compounds that show differential cytotoxicity against isogenic chicken DT40 cell lines with known DNA damage response pathways - Rev3 mutant cell line (AID 743014); also: nearly all actives have a fitted effect of over 55% in size; also: potency is read from the fitted curve at half-maximal effect
[15] = qHTS assay to identify small molecule antagonists of the thyroid receptor (TR) signaling pathway (AID 743065); also: nearly all actives have a fitted effect of over 55% in size; also: potency is read from the fitted curve at half-maximal effect
Method in brief: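 Antagonism measured as loss of luciferase signal in GH3 cells stably carrying a TRE-luciferase reporter, co-treated with compound and T3 (1 nM final) for 23.5 h at 37 C. Viability was read in the same well by CellTiter-Fluor.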

[16] = target: Estrogen receptor (Homo sapiens) (UniProt P03372); test: qHTS assay to identify small molecule antagonists of the estrogen receptor alpha (ER-alpha) signaling pathway (AID 743069; active = well fitted curve in the direction sought with a large enough effect in the signal ratio in the repeat runs, not every such curve was filed as active; inconclusive = weak or mixed curves, or effect the other way; inactive = no such curve, though single readings can be large or run the other way; the % refers to the signal ratio)
Method in brief: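 Antagonist mode: compounds in DMSO were co-added with 17beta-estradiol to ER-alpha-bla HEK293 cells (2% charcoal-stripped serum) and left 18 h at 37C. Reporter inhibition was measured as FRET fluorescence after 2 h LiveBLAzer substrate at room temperature.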

[17] = target: Estrogen receptor (Homo sapiens) (UniProt P03372); test: qHTS assay to identify small molecule agonists of the estrogen receptor alpha (ER-alpha) signaling pathway (AID 743075; calls by dose curve;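 also: HEK293 GripTite cells with ER-alpha and UAS-driven beta-lactamase reporter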; also: potency is read from the fitted curve at half-maximal effect)
[18] = target: Estrogen receptor (Homo sapiens) (UniProt P03372); test: qHTS assay to identify small molecule agonists of the estrogen receptor alpha (ER-alpha) signaling pathway using the BG1 cell line (AID 743079); also: nearly all actives have a fitted effect of over 20% in size; also: potency is read from the fitted curve at half-maximal effect
[19] = qHTS assay for small molecules that induce genotoxicity in human embryonic kidney cells expressing luciferase-tagged ATAD5 (AID 651632); also: nearly all actives have a fitted effect of over 15% in size; also: potency is read from the fitted curve at half-maximal effect
Method in brief: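 Test compounds were delivered by pin tool onto HEK293T reporter cells (2,000/well) expressing ATAD5 fused to luciferase. After 16 hr at 37C, 5% CO2, Amplite was added for 30 min at room temperature and luminescence was measured.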

[20] = qHTS assay for small molecule disruptors of the mitochondrial membrane potential (AID 720635); also: potency is read from the fitted curve at half-maximal effect
Method in brief: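 Mitochondrial membrane potential tracked with Mito-MPS dye, red aggregates (ex 540/em 590 nm) against green monomers (ex 490/em 535 nm). Compound treatment 1 hr at 37C, dye 30 min in HepG2.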
% is scaled to controls: 0 for no effect and ±100 for the full control effect.

Chain of Peroxisome proliferator-activated receptor gamma (Homo sapiens) (P37231 whole entry, looked up): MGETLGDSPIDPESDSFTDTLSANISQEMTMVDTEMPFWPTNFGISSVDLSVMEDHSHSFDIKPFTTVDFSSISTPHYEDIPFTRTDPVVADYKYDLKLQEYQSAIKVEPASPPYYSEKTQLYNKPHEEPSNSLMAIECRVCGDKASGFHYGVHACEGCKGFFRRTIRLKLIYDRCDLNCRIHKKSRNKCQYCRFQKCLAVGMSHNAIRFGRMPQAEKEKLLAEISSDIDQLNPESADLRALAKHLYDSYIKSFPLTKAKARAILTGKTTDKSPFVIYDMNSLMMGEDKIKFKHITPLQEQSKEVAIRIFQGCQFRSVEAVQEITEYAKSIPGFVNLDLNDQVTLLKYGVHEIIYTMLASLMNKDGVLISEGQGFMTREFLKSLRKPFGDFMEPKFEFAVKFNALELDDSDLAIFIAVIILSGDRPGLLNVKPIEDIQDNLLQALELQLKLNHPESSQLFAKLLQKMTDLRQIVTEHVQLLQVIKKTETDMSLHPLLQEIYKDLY
Chain of Nuclear receptor subfamily 1 group I member 2 (Rattus norvegicus) (Q9R1A7 whole entry, looked up): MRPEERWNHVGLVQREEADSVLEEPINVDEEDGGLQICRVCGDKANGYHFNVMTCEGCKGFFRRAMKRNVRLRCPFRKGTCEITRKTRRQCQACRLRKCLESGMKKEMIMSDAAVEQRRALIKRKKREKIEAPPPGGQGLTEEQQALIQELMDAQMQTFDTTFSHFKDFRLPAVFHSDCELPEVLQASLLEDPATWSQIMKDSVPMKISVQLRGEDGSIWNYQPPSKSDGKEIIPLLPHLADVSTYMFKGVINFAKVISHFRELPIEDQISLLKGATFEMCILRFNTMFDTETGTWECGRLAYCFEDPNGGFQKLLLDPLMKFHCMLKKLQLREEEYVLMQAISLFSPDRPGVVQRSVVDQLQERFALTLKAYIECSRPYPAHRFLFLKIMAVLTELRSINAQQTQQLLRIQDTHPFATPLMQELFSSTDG
Chain of Estrogen receptor (Homo sapiens) (P03372 whole entry, looked up): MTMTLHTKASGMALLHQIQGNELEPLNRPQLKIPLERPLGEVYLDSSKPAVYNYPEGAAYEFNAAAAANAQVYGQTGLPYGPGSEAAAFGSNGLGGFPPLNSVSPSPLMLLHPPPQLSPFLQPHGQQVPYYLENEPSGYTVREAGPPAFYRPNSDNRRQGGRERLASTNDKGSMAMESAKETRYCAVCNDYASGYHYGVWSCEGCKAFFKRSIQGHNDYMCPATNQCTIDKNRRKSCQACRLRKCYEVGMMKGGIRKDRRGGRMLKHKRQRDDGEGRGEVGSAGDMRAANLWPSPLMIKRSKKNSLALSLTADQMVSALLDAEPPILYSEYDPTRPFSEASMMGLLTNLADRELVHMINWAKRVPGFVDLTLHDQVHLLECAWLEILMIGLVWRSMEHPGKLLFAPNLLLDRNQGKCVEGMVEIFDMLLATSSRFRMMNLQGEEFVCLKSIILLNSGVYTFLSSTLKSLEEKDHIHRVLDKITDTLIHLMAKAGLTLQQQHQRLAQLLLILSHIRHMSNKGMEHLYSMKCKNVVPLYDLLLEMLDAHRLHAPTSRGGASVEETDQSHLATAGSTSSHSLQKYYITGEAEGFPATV

C[N+]1(C)CCCCC1COC(=O)C(O)(c1ccccc1)c1ccccc1 (stereo unspecified)
inactive: Potency [1] | Potency [2] | Potency [3] | Potency [4] | Potency [5] | Potency [6] | max activation [7] 2.59% | Potency [8] | Potency [9]

CCN(CC)C(=O)N[C@H]1C[C@@H]2c3cccc4[nH]cc(c34)C[C@H]2N(C)C1
active: Potency [9] 25100 nM
inactive: Potency [2] | Potency [10] | Potency [5] | Potency [11] | Potency [12] | Potency [6] | Potency [13] | max activation [7] -1.74%

CN1CCCC(=C(c2cccs2)c2cccs2)C1
inactive: Potency [1] | Potency [2] | Potency [10] | Potency [14] | Potency [5] | Potency [11] | Potency [15] | Potency [12] | Potency [16] | Potency [6] | Potency [17] | Potency [18] | Potency [13] | max activation [7] -1% | Potency [8] | Potency [9]

CN1[C@H]2CC[C@@H]1[C@@H](C(=O)O)[C@@H](OC(=O)c1ccccc1)C2
inactive: Potency [19] | Potency [1] | Potency [20] | Potency [2] | Potency [10] | Potency [3] | Potency [14] | Potency [4] | Potency [5] | Potency [11] | Potency [15] | Potency [12] | Potency [16] | Potency [6] | Potency [17] | Potency [18] | Potency [13] | Potency [8] | Potency [9]

CCC(=O)O[C@]1(c2ccccc2)CCN(C)C[C@H]1C
inactive: Potency [19] | Potency [1] | Potency [20] | Potency [2] | Potency [10] | Potency [5] | Potency [15] | Potency [12] | Potency [16] | Potency [6] | Potency [17] | Potency [18] | Potency [13] | Potency [8] | Potency [9]
active: Potency [3] 21100 nM

N#CC1(N2CCCCC2)CCCCC1
inactive: Potency [19] | Potency [20] | Potency [2] | Potency [3] | Potency [14] | Potency [4] | Potency [5] | Potency [11] | Potency [15] | Potency [12] | Potency [16] | Potency [6] | Potency [17] | Potency [18] | Potency [13] | max activation [7] -1.32% | Potency [8] | Potency [9]

COC(=O)[C@@H]1[C@H]2CC[C@@H](C[C@H]1OC(=O)c1ccccc1)N2C
inactive: Potency [20] | Potency [2] | Potency [10] | Potency [14] | Potency [4] | Potency [5] | Potency [11] | Potency [15] | Potency [12] | Potency [16] | Potency [6] | Potency [17] | Potency [18] | Potency [13] | Potency [8] | Potency [9]

NC1=NC(=O)N2CC12 (stereo unspecified)
inactive: Potency [1] | Potency [20] | Potency [10] | Potency [3] | Potency [14] | Potency [4] | Potency [5] | Potency [11] | Potency [15] | Potency [12] | Potency [16] | Potency [6] | Potency [17] | Potency [18] | Potency [13] | max activation [7] -1.23% | Potency [8] | Potency [9]

COC([CH2][Hg])CNC(=O)c1ccccc1OCC(=O)O (stereo unspecified)
active: Potency [3] 1680 nM | Potency [4] 2980 nM
inactive: Potency [20] | Potency [2] | Potency [10] | Potency [5] | Potency [11] | Potency [16] | Potency [6] | Potency [17] | Potency [18] | max activation [7] 7.87% | Potency [8] | Potency [9]

S=C(S)N1CCNCC1
inactive: Potency [19] | Potency [1] | Potency [20] | Potency [2] | Potency [10] | Potency [3] | Potency [4] | Potency [5] | Potency [11] | Potency [15] | Potency [12] | Potency [16] | Potency [6] | Potency [17] | Potency [18] | Potency [13] | Potency [8] | Potency [9]

CCNCC(O)c1cccc(O)c1 (stereo unspecified)
inactive: Potency [19] | Potency [1] | Potency [20] | Potency [2] | Potency [14] | Potency [4] | Potency [5] | Potency [11] | Potency [15] | Potency [12] | Potency [16] | Potency [6] | Potency [17] | Potency [18] | Potency [13] | Potency [8] | Potency [9]

C[C@]12CC[C@H]3[C@@H](CCC4=C(Cl)C(=O)CC[C@@]43C)[C@@H]1CC[C@@H]2O
active: Potency [3] 16800 nM | Potency [14] 9440 nM | Potency [4] 23700 nM | Potency [15] 13300 nM | Potency [17] 2680 nM [inconclusive] | Potency [18] 1500 nM
inactive: Potency [19] | Potency [2] | Potency [10] | Potency [5] | Potency [11] | Potency [12] | Potency [6] | Potency [13] | max activation [7] -0.226% | Potency [8]

CCCCCCC(=O)O[C@H]1CC[C@H]2[C@@H]3CC[C@H]4CC(=O)C=C(C)[C@]4(C)[C@H]3CC[C@]12C
active: Potency [17] 6740 nM [inconclusive] | Potency [18] 2110 nM
inactive: Potency [1] | Potency [2] | Potency [14] | Potency [4] | Potency [11] | Potency [15] | Potency [12] | Potency [13] | max activation [7] -2.7% | Potency [8] | Potency [9]

COc1cc([C@@H]2c3cc4c(cc3[C@@H](O)[C@H]3COC(=O)[C@H]23)OCO4)cc(OC)c1O
inactive: Potency [2] | Potency [10] | Potency [16] | Potency [6] | Potency [18]
active: Potency [19] 1880 nM | Potency [20] 2110 nM | Potency [3] 237 nM | Potency [14] 266 nM | Potency [4] 266 nM | Potency [11] 10600 nM | Potency [15] 266 nM
